This note sets out measurements from PubChem BioAssay AID1489 (National Center for Advancing Translational Sciences (NCATS), 2009).

Results filed as inconclusive are left out. Active and inactive are the calls of the source. Calls follow the shape of the dose curve; as a rule, active = well fitted antagonist curve with a large enough effect in the main read-out, with a control signal flat; inconclusive = small, poorly fitted or top-dose-only effect; inactive = no such curve, though single readings can be large or run the other way.

Sequence of Neuropeptide S receptor (Homo sapiens) (Q6W5P4 whole entry, looked up): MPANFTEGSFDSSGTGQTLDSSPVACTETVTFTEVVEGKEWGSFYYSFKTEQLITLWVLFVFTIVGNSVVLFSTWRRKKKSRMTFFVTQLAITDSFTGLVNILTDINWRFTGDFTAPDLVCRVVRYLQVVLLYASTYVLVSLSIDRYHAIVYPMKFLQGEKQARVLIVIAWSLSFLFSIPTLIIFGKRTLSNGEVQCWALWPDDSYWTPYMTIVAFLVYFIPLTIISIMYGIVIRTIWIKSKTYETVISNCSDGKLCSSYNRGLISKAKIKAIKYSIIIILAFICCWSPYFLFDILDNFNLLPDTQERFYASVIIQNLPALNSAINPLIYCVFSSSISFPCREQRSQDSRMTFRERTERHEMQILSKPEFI

This test deals with Neuropeptide S receptor (Homo sapiens) (UniProt Q6W5P4). Put plainly: Confirmation Concentration-Response Assay for Antagonists of the Neuropeptide S Receptor: Calcium Signal Transduction. The following applies: CHO-NPSR cells, NPS-induced calcium flux, FDSS; series mostly up to 19.3 µM. An excerpt:
NIH Chemical Genomics Center [NCGC] NIH Molecular Libraries Probe Production centers Network [MLPCN] MLPCN Grant: X01-DA026210-01 Assay Submitter (PI): Heilig, Markus Alexander NCGC Assay Overview: Neuropeptide S receptor (NPSR), previously known as GPR154, is a recently de-orphanized G protein coupled receptor. Its endogenous ligand is the 20 amino acids peptide Neuropeptide S (NPS). […] NPS and its receptor are found in various tissues. Specifically they are highly expressed in brain areas that have been implicated in modulation of arousal, stress and anxiety. Central administration of NPS in mice produces an unusual profile of activity by inducing wakefulness and arousal, while at the same time suppressing anxiety. Therefore, NPSR may represent a novel drug target for the treatment of sleep and anxiety disorders. To identify NPSR antagonists, we developed a cell-based assay with transfected NPS receptor. NPS can stimulate the production of cAMP as well as release intracellular calcium in Chinese hamster ovary cells stably expressing NPS receptor. This change in intracellular calcium can be detected using a calcium indicator dye on a calcium imaging plate reader system (FDSS).
NCGC Assay Protocol Summary: A Chinese hamster ovary (CHO) cell line stably expressing the NPS receptor (CHO-NPSR) was obtained from Dr. Heilig lab at NIAAA and maintained in F-12 Kaighn's media (Invitrogen, Carlsbad, CA, 21127) supplemented with 10 % FBS, 100 units/ml penicillin, 100 ug/ml streptomycin and 250 ug/ml geneticin at 37C, 5% CO2 in a humidified atmosphere. Before the assay, aliquots of cells were frozen and stored at -135C. The assay was performed on a FDSS-7000 kinetic plate reader in 1536-well format. For both agonist (1-220s) and antagonist (221-400s) phases, the maximums of kinetic fluorescence responses were converted separately into text files using the instrument's software data export utility. Data for agonist response were normalized to the controls for basal activity (DMSO only) and 100% activation (NPS). […] AC50 values were determined from concentration-response data modeled with the standard Hill equation. NPS 1536-well FDSS assay protocol: (1) Frozen CHO-NPSR cells were thaw, washed once with fresh media and resuspended in F-12 Kaighn's media supplemented with 10 % FBS, 100 units/ml penicillin and 100 ug/ml streptomycin. Cells were plated at 3 ul/well (1200 cells) to black, clear-bottom, tissue-culture treated 1536-well plates, and then cultured at 37C, 5 % CO2 for 16 to 30 hours. (2) Add 3 ul of calcium dye (from High Performance PBX Calcium Assay Kit, BD Biosciences). The calcium dye was prepared according to the manufactory's instruction. (3) Incubation at 37C, 5 % CO2 for 60 to 120 min. (4) Load plates to FDSS-7000. The following steps were performed on FDSS-7000. (5) Record fluorescent background (Ex 480 nm, Em 520-560 nm) for 10 s. (6) Add 23 nl/well of compound in DMSO solution. The final titration for each compound was between 0.6 nM and 46 uM. Record agonist response for 210 s. (7) Add 2 ul of stimulation reagent (1X HBSS buffer, 0.1% BSA, 60 nM NPS). Record antagonist response for 140 s. Keywords: MLSMR, MLPCN, NIH Roadmap, qHTS, NCGC, NPS, Neuropeptide S Antagonists
On the technique in general: Calcium assays in cells follow changes in intracellular calcium, usually with a dye or a luminescent sensor.
Consider `C=C(C=O)C[C@@H]1C[C@H](O)C2OC3C[C@]4(C)OC5/C=C\CC6OC7C(CC=CCC6OC5CCCC4OC3CC2O1)OC1CC2OC3CC(=O)OC3C[C@@H](C)C[C@@]2(C)OC1C[C@@H]7C` (stereo not given in full), for which the Potency was 501 nM (active).

In the case of `C[C@H]1CCCC(=O)CCCCCc2cc(O)cc(O)c2C(=O)O1`, the Potency entry was “inactive”.

As to `C=C1C(=O)O[C@@H]2C[C@@H](C)[C@@H]3C=CC(=O)[C@@]3(C)[C@@H](OC(=O)CC(=O)O[C@H]3[C@@H]4C(=C)C(=O)O[C@@H]4C[C@@H](C)[C@@H]4C=CC(=O)[C@]43C)[C@H]12`, the Potency was 89.1 nM (active).

As to `Cc1c(P(=S)(c2ccccc2)c2ccccc2)[n+]2ccccc2n1C`, the Potency is 200 nM (active).

For the compound `Cc1cc(C=C2C(=O)NC(=S)NC2=O)c(C)n1-c1ccc2c(c1)OCO2`, the Potency is 12600 nM (active).

For `Cc1cccc(N2C(=O)NC(=O)/C(=C\c3cnn(-c4ccccc4)c3)C2=O)c1`, the Potency was 10000 nM (active).

On to `CCOC(=O)c1c(-n2c(C)cc(C=C3C(=O)NC(=S)NC3=O)c2C)sc2c1CCCC2`, for which the Potency was 2000 nM (active).

Take `C=CCN1C(=O)/C(=C/c2cccs2)C(=O)NC1=S`: the Potency is 11200 nM (active).

On to `CC(=O)Nc1cc([As](=O)(O)O)ccc1O`, for which the Potency result is “inactive”.

Turning to `CNc1ccc2oc(C[C@H]3O[C@@]4(CC[C@H]3C)O[C@H]([C@H](C)C(=O)c3ccc[nH]3)[C@H](C)C[C@H]4C)nc2c1C(=O)O`, the Potency is 15.8 nM (active).
